In PubChem BioAssay AID1626 (SRMLSC, 2009):
Hit rate of the full screen: of about 220,000 compounds, about 2,000 (0.91%) were called active. Roughly 2% stayed inconclusive and do not appear here. These entries were drawn from the full list. Potency and affinity values are given separately. A number with no mark means an inactive call. Cut-off read from the data, not from the text of the source: inconclusive = inhibition above about 80% without an active follow-up result; inactive = below that; test concentration not stated here.

Assay: M. tuberculosis H37Rv growth inhibitors, H37Rv strain (AID 1626);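 note: bacteria incubated seven days before Alamar blue readout; 0% = bacteria only wells and 100% = bacteria with antibiotic wells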
Conditions: stronger effect = higher value, concentration not given here

Structure (SMILES) | inhibition [%]
CCNC(=O)N1CCN(C(=O)NCC)CC1 | -2.46
Cc1cc(/C=N/n2cnnc2)c(C)n1-c1ccc(Cl)cc1 | 8.9
Cc1cc(/C=N/n2cnnc2)c(C)n1-c1ccc(Cl)cc1Cl | 12.1
CC(=O)Oc1ccc(C(=O)Nc2cc(NC(=O)c3ccc(OC(C)=O)cc3)cc(C(=O)NC(C)(C)C)c2)cc1 | -1.93
CCN1CCC(O)(c2ccccc2)C(C(=O)c2ccccc2)C1 (centres undefined) | 50.9
CCCCN1CCC(O)(c2ccccc2)C(C(=O)c2ccccc2)C1 (centres undefined) | 5.96
O=S(=O)(N1CCOCC1)N1CCN(c2ccc(F)cc2)CC1 | -7.1
Cc1[nH]c(=O)[nH]c(=O)c1/C=C/C(=O)O | -8.34
Nc1c(C(=O)OCC(=O)NCc2ccccc2)[nH]c(=O)[nH]c1=O | -4.41
CCOc1ccc2nc(SCC(=O)N(C)C)[nH]c2c1 | -11.1
CO/N=C(/CS(=O)Cc1ccc(Cl)cc1)c1ccc(Cl)cc1 (centres undefined) | 1.17
COC(=O)COc1ccc(S(=O)(=O)NCCC2=CCCCC2)cc1 | 25.1
CCCNS(=O)(=O)c1ccc(OCC(=O)NCCC2=CCCCC2)cc1 | 13.8
Cc1cccc(C)c1NC(=O)CNC(=O)CCC(=O)c1cccs1 | -5.43
CC(C)c1ccc(NC(=O)c2csnn2)cc1 | -0.83
Cc1ccc(NC(=O)c2snc3ccc(Cl)cc23)cc1C | 6.9
Cc1ccc2nc(N3CCN(c4cccc(C)c4C)CC3)c3nnnn3c2c1 | -7.81
Cc1ccc(-c2nc3ccccc3n3nnnc23)cc1 | 4.17
CC(C)CNC(=O)CN1C(=O)NC(Cc2c[nH]c3ccccc23)C1=O (centres undefined) | -13.9
O=C(NCC1CCN(S(=O)(=O)c2ccccc2)CC1)Nc1ccccc1 | 10.3
O=C(N/N=C/c1cccc(O)c1)c1ccccc1O | -7.64
Cc1ccc(Cn2ccc(=O)c(Cc3c(Cl)cccc3Cl)c2C)cc1 | 0.62

Structure (SMILES) | inhibition [%]
Cc1ccc(Cn2ccc(=O)c(OCc3ccccc3)c2C)cc1 | 1.78
CC(C)=Nc1ccccc1C1COC(=O)C1=N (centres undefined) | -1
COc1ccccc1NC(=O)O/N=C(\N)c1ccccc1 | 11.1
Cc1nc(CC(=O)c2ccc(O)c(C)c2O)cs1 | 7.54
O=C(CSc1ccc2ccccc2n1)N1CCC(c2noc3ccc(F)cc23)CC1 | -2.15
Cc1nnc(SCC(=O)N2CCC(c3noc4ccc(F)cc34)CC2)s1 | -0.75
COC(=O)C[C@H]1c2cc(C(F)(F)F)ccc2S(=O)(=O)N1C1CCCC1 | -3.21
O=C(Cc1ccc(Br)cc1)Nc1ccc(Cl)cc1 | -2.03
COc1ccc(C2C(C(=O)O)c3ccccc3C(=O)N2Cc2ccco2)cc1 (centres undefined) | -9.26
CCOC(=O)Nc1cccc(Nc2ccccc2)c1 | 3.05
CC(=O)Nc1ccc(NC(=O)Oc2ccccc2)cc1 | -9.97
CCOC(=O)c1ccc(NC(=O)Nc2ccc(S(N)(=O)=O)cc2)cc1 | -7.07
COC(=O)c1ccc(NC(=O)CCOc2ccccc2)cc1 | 23.7
O=C(CCOc1ccccc1)Nc1ccccc1 | 7.71
CCOC(=O)Nc1ccc(Oc2ccccc2)cc1 | 8.39
CC(=O)c1ccc(NC(=O)Oc2ccccc2)cc1 | -7.64
COC(=O)c1ccc(NC(=O)NS(=O)(=O)c2ccc(C)cc2)cc1 | 55.9
CC(C)c1ccccc1NC(=O)COc1ccc2c(=O)c(Oc3ccc4ccccc4c3)coc2c1 | 5.82
COC(=O)c1cc(NS(=O)(=O)c2cccc(Cl)c2)ccc1N1CCOCC1 | 3.2
O=C(CN(CC1CCCO1)C(=O)CCC(=O)Nc1nccs1)NCc1ccccc1 (centres undefined) | -3.47
COc1ccccc1N(C)S(=O)(=O)c1ccc(C(=O)OCC(=O)N2CCCCCC2)cc1 | 9.09
CC1=NN(C(C#N)c2cccc([N+](=O)[O-])c2)C(C)(C)C1 (centres undefined) | -1.89

Structure (SMILES) | inhibition [%]
Cc1ccc(OCCC(=O)Nc2ccc(F)c(F)c2)cc1 | -1.46
COc1ccc(NC(=O)CCOc2ccccc2)cc1 | 70.1
CC(=O)Nc1ccc(NC(=O)CCSCCc2ccccn2)cc1 | -0.22
Cc1ccc(NC(=O)CCSCCc2ccccn2)cc1 | 71.6
CCOC(=O)c1ccc(NC(=O)CN(C)S(=O)(=O)c2ccc(OC)cc2)cc1 | -10.7
Cc1ccc(OCCCC(=O)Nc2ccc(Br)cc2)cc1 | -4.3
O=C(CN1CC(=O)Nc2ccccc21)Nc1ccc(F)c(F)c1 | 0.62
COc1ccc(CCNC(=O)CSc2cccc3cccnc23)cc1OC | 3.55
CCC(C)NC(=O)c1ccccc1SC (centres undefined) | 9.14
CCN(Cc1cc(=O)[nH]c2ccccc12)C(=O)c1ccc(C)cc1 | -2.96
COc1ccc(C(=O)NC(=S)Nc2ccc(CN3CCCCC3)cc2)cc1Cl | 7.56
CCOC(=O)c1c(C)oc2ccc(OCC(N)=O)cc12 | 8.61
Cc1oc2ccc(OC(=O)N(C)C)cc2c1C(=O)OC(C)C | -7.47
CCOC(=O)c1c(C)oc2ccc(OS(C)(=O)=O)cc12 | 0.04
COC(=O)c1c(C)oc2ccc(OC(=O)N3CCOCC3)cc12 | -6.17
Cc1oc2ccc(OS(C)(=O)=O)cc2c1C(=O)OC(C)C | -0.97
COC(=O)c1c(C)oc2ccc(NS(=O)(=O)c3cccs3)cc12 | 2.07
COC(=O)c1ccc(CSc2nc3c(cnn3-c3ccc(C)cc3)c(=O)[nH]2)o1 | -0.23
CC1(C)C(=O)Nc2ccccc2N1C(=O)COc1ncnc2ccccc12 | 4.16
O=C(C[n+]1ccc(/C=N/O)cc1)NCc1ccccc1 | -12.5
